Legend:
Assay in all cases: PBM binding z-score (relative to random genomic background probes); higher = stronger binding; sequences stand for … in GC…GCGATTGACAGCGTAGAATGAAGG
[1] = tested on: PPARg:RXRa DBDmut IVT, anti-RXR (DBD mutation: RXRa K156A/R161A, NR concentration 270 nM, RXRa partner concentration 90 nM)
How it was run: (§1)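 On custom Agilent 4×180K arrays, double-stranded probes with 34-nt variable regions carried direct-repeat seeds, single-nucleotide variants, half-site ablations or random human genomic background. Ligand-free nuclear receptor dimers were applied for 1 h, and binding was read with antibodies against each partner (one per run). Binding z-scores come from regression-normalized fluorescence, with the random background probes as reference.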

[2] = tested on: PPARg:RXRa IVT, anti-PPARg (NR concentration 270 nM, RXRa partner concentration 90 nM)
How it was run: as §1

[3] = tested on: PPARg DBDmut:RXRa IVT, anti-PPARg (DBD mutation: PPARg1 K132A/R137A, NR concentration 270 nM, RXRa partner concentration 90 nM)
How it was run: as §1

[4] = tested on: PPARg DBDmut IVT, anti-PPARg (DBD mutation: PPARg1 K132A/R137A, NR concentration 270 nM)
How it was run: as §1

[5] = tested on: PPARg homodimer (NR concentration 180 nM)
How it was run: as §1

[6] = tested on: PXR:RXRa (NR concentration 270 nM, RXRa partner concentration 90 nM)
How it was run: as §1

[7] = tested on: PXR homodimer (NR concentration 270 nM)
How it was run: as §1

[8] = tested on: RARa:RXR (NR concentration 270 nM, RXRa partner concentration 90 nM)
How it was run: as §1

[9] = tested on: RARa homodimer (NR concentration 270 nM)
How it was run: as §1

[10] = tested on: RARb:RXRa (NR concentration 270 nM, RXRa partner concentration 90 nM)
How it was run: as §1

[11] = tested on: RARb homodimer (NR concentration 270 nM)
How it was run: as §1

[12] = tested on: RARg:RXRa (NR concentration 270 nM, RXRa partner concentration 90 nM)
How it was run: as §1

[13] = tested on: RARg homodimer (NR concentration 270 nM)
How it was run: as §1

[14] = tested on: RXRa DBDmut IVT, anti-RXR (DBD mutation: RXRa K156A/R161A, NR concentration 90 nM)
How it was run: as §1

[15] = tested on: RXRa homodimer (NR concentration 180 nM)
How it was run: as §1

[16] = tested on: THRa:RXRa (NR concentration 90 nM, RXRa partner concentration 90 nM)
How it was run: as §1

[17] = tested on: THRa homodimer (NR concentration 90 nM)
How it was run: as §1

[18] = tested on: VDR homodimer (NR concentration 270 nM)
How it was run: as §1

| Sequence | PBM binding z-score [1] | PBM binding z-score [2] | PBM binding z-score [3] | PBM binding z-score [4] | PBM binding z-score [5] | PBM binding z-score [6] | PBM binding z-score [7] | PBM binding z-score [8] | PBM binding z-score [9] | PBM binding z-score [10] | PBM binding z-score [11] | PBM binding z-score [12] | PBM binding z-score [13] | PBM binding z-score [14] | PBM binding z-score [15] | PBM binding z-score [16] | PBM binding z-score [17] | PBM binding z-score [18] |
| --- | --- | --- | --- | --- | --- | --- | --- | --- | --- | --- | --- | --- | --- | --- | --- | --- | --- | --- |
| ACTCGGAGGACCAAGGTCAGAGCTACGCCAGTGA | -0.502 | 0.431 | -1.19 | -0.608 | 1.18 | 1.34 | 0.0514 | 1.88 | -0.14 | 2.86 | 2.9 | 2.35 | 2.61 | 0.197 | 2.03 | 2.44 | 1.17 | 0.899 |
| TCTTGTTGGTCAAAGGTCACACACTCGAAATGCG | 3.64 | 5.98 | 1.27 | 1.91 | 4.88 | 5.9 | 1.75 | 7.15 | 3.44 | 5.25 | 5.33 | 7.36 | 6.57 | 2.02 | 8.27 | 4.21 | 2.56 | 3.06 |
| ATATGTAGGTTAAGTGTCATTCAGGTTGGTTCGC | 7.37 | 7.34 | 2.11 | 2.12 | 1.85 | 1.87 | 0.52 | 2.1 | 1.63 | 1.99 | 2.02 | 1.53 | 1.47 | 1.1 | 1.9 | 1.58 | 1.08 | 1.53 |
| TCGAGTAGGTTACCAAAGGGGCATTCAGCTTTCT | 3 | 2.74 | 0.155 | 0.119 | 0.4 | 0.735 | -0.508 | 0.81 | -0.941 | 1.37 | 1.34 | 2.2 | 0.617 | 0.44 | 0.779 | 0.46 | -0.71 | 0.0103 |
| TAGCCTAGGTCATTCAGGGGCCAGTATCGAAAGC | 1.77 | 2.83 | 0.988 | -0.403 | 1.28 | 2.47 | 0.344 | 3.36 | -0.599 | 3.67 | 3.55 | 5.82 | 4.73 | 1.96 | 3.05 | 3.47 | 0.885 | 1.48 |
| ATCTCGAGGTAAAAGTTCAGTGAATCCCGAGGAT | -0.0537 | 2.11 | 0.38 | 0.58 | 0.813 | 2.53 | 0.878 | 2.6 | -0.00487 | 2.54 | 2.35 | 2.35 | 1.86 | 0.47 | 2.58 | 1.99 | 0.159 | 0.883 |
| TCGAGTAGGTTACAAATGGGGCATTCAGCTTTCT | 3.56 | 3.01 | 0.207 | -0.201 | 0.131 | 0.0276 | -0.499 | 0.475 | 0.267 | 0.54 | 0.369 | 0.68 | 0.323 | 0.884 | 0.39 | 0.1 | -0.394 | -0.133 |
| CCTTACGGGTCACTTCAGGTTATAGCATCGGAGT | 3.08 | 3.1 | 0.834 | 0.414 | 1.97 | 5.04 | 0.776 | 3.67 | 1 | 3.57 | 2.86 | 4.35 | 4.1 | 1.67 | 4.38 | 5.04 | 1.29 | 1.71 |
| TCTAGTAGTTGATTAGGGCAACCGAAACAGCGGA | 1.59 | 1.34 | -0.69 | 0.23 | -0.0887 | 0.0313 | -0.395 | 0.285 | -0.475 | 0.581 | 0.439 | 0.0761 | -0.0123 | 0.339 | 0.492 | 0.48 | -0.325 | -0.315 |
| CTCGAAAGGCCGTGCTCAGGTGAGTATACCAAAC | -0.523 | -0.175 | -0.959 | -0.325 | -1.11 | -0.568 | -0.631 | -0.118 | -0.796 | 1.05 | 0.384 | 0.136 | 0.46 | 0.0515 | -0.297 | 1.61 | 0.381 | -0.249 |
| CGTCCGAGGTCAGAGAGGTCAGTGAATGCCGAGT | 3.24 | 4.09 | -0.171 | -0.203 | 4.74 | 6.53 | 12.4 | 5.71 | 0.718 | 5.23 | 5.44 | 6.94 | 7.68 | 3.68 | 6.87 | 4.59 | 3 | 6.58 |
| CCTACTGGGGCAAGGTCATTGATCAGTCAAAGCA | 4.91 | 5.97 | 1.59 | 0.39 | 4.67 | 3.88 | 1.04 | 4.17 | 0.391 | 3.5 | 3.3 | 4.12 | 3.61 | 1.28 | 3.54 | 3.25 | 1.6 | 3.27 |
| TGGCCTAGGTCATTCAGGGGCCAGTATAGAAAGC | 1.06 | 2.22 | -0.515 | -0.779 | 1.82 | 2.48 | -0.213 | 3.77 | 0.313 | 3.94 | 3.18 | 6.37 | 5.07 | 1.39 | 3.29 | 3.47 | 0.314 | 1.37 |
| TCAGACAGGTGAAGGAAACTCAGGTACGCAGTCG | 2.96 | 0.598 | 0.181 | -0.163 | 0.667 | 0.502 | 0.224 | 0.564 | 0.502 | 0.976 | 0.458 | 0.429 | 0.359 | 1.34 | 0.487 | 0.592 | 0.421 | 0.426 |
